Source: PubChem
This is a sample that favours compounds with a hit; in the whole collection about 2.2% have one here.
aSyn yeast inh: qHTS of alpha-syn Inhibitors. Yeast expressing alpha-synuclein, growth rescue, BacTiter-Glo, 24 h. Potency, µM (series often up to 46.1 µM), hits mostly activators. hit rate 0.14% among 370,000; also: nearly all actives have a fitted effect of over 65% in size
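Screening used galactose-induced yeast with toxic alpha-synuclein levels, exposed to compound for 24 hr at 30 deg C. Cell growth, read with BacTiter-Glo luminescence, gave the measured signal.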
TDP-43 yeast inh: qHTS of TDP-43 Inhibitors | TDP-43 expressing yeast growth rescue, BacTiter-Glo, 24 h | Potency, µM (highest dose often 46.1 µM), most hits filed as activators | hit rate 1.8% among 410,000 | AID 652104, 2013; also: nearly all actives have a fitted effect of over 50% in size
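Yeast expressing TDP-43 (pregrown in raffinose, seeded at OD600=0.02 in galactose medium) exposed to compounds 24 hr at 30 deg C. Growth read by BacTiter-Glo luminescence; rescue of toxicity appears as increased signal.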
FUS suppressor: qHTS for Suppressors of FUS Proteinopathy: Primary screen using FUS-linked yeast assay. S. cerevisiae FUS-expressing, growth rescue, OD600, 24 h. Potency, µM (titrated, usually from 76.6 µM), usual class: activators. hit rate 0.24% among 390,000; also: nearly all actives have a fitted effect of over 55% in size
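Steps: raffinose overnight preculture; dilution to OD 0.005 in 2% galactose minimal medium; compound addition (concentration series); 24hr at 30C, 99% humidity; absorbance read at 600 nm.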
ERG-DNA inh: qHTS for Small Molecule Inhibitors of the ERG Ets/DNA interaction. Transcriptional regulator ERG (Homo sapiens), P11308. fluorescence polarization, His-ERG Ets domain / labelled DNA. Potency, µM (doses to about 76.9 µM), hits mostly inhibitors. hit rate 0.028% among 370,000. AID 624246, 2012; active = well fitted inhibition curve with a large enough effect in the polarisation, with a control signal flat; inconclusive = small, poorly fitted or top-dose-only effect, or effect the other way, or a change in a side signal; inactive = no such curve, though single readings can be large or run the other way; the % refers to the polarisation;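 also: polarization taken with two DNA probes labelled with fluorescein and Texas red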
Target sequence (P11308 whole entry, looked up, the tested form may be a part): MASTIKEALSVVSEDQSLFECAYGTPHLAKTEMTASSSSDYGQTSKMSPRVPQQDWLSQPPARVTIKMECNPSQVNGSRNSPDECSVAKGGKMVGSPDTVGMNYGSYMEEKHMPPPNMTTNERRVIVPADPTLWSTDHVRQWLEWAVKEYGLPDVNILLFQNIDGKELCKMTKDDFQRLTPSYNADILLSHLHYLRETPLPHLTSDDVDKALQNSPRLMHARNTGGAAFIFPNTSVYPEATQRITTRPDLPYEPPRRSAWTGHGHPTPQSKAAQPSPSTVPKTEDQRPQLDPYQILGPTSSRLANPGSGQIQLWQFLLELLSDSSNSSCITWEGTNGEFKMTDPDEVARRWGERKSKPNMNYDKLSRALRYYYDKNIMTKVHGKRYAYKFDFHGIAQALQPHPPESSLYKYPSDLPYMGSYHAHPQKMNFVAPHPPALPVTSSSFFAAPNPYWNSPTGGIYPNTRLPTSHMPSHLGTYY
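His-tagged ERG Ets domain (1 uM in the protein solution; 300mM KCl, 50mM Tris-HCl, 1mM EDTA, 1mM DTT, pH 7.5) received compound, then a probe mix of 5 nM fluorescein-DNA and 100nM Texas-615-DNA. Fluorescence polarization was read for both dyes.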
Mito fusion yeast: qHTS Assay for Small Molecule Inhibitors of Mitochondrial Division or Activators of Mitochondrial Fusion. S. cerevisiae fusion-defective mutant growth rescue, CellTiterGlo 48 h. Potency, µM (doses to about 46.1 µM), most hits filed as activators. AID 485298, 2010. hit rate 0.23% among 320,000; also: nearly all actives have a fitted effect of over 45% in size
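S. cerevisiae fusion-defective temperature-sensitive mutants (e.g. fzo1-1, mgm1-5) grown 48 h at 37C in YPEG (ethanol/glycerol non-fermentable) medium with 23 nl compound per well; growth rescue read as CellTiterGlo luminescence.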
Abeta yeast res: qHTS for compounds that reverse cellular toxicity of Amyloid beta (A-beta) peptide in yeast: Primary Screen. yeast expressing A-beta42, growth rescue, OD600, 48 h; response scale: 0% DMSO, 100% iron-clioquinol control. Potency, µM (highest dose often 46.1 µM), actives largely listed as activators. hit rate 0.063% among 410,000. AID 1347071, 2019; also: nearly all actives have a fitted effect of over 55% in size
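Yeast A-beta toxicity model in growth medium with pinned compounds, 48 h at 30 C; growth read as absorbance at 600 nm. Normalized to FeCl3/clioquinol equimolar mix (positive) and DMSO (negative).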
Of the large screens only hits and unclear results are named; the others gave an inactive call. Unless noted, calls follow the shape of the dose curve; as a rule, active = well fitted curve in the direction sought with a large enough effect; inconclusive = small, poorly fitted or top-dose-only effect, or another doubt; inactive = no such curve, though single readings can be large; an effect the other way counts as inactive or inconclusive.

CCCS(=O)(=O)Nc1cc(-c2cn3cccc(C)c3n2)ccc1C	none (no result: aSyn yeast inh, Mito fusion yeast)
COc1cccc(COC(=O)c2ccc(-c3nnn(Cc4ccccc4)n3)cc2)c1	none (no result: aSyn yeast inh, Mito fusion yeast)
C[C@H]1[C@@H](OC(=O)NCc2cccs2)CC[C@@]23CCCN2C(=O)CCC[C@@H]13	none (no result: aSyn yeast inh, TDP-43 yeast inh, ERG-DNA inh, Mito fusion yeast, Abeta yeast res)
COc1ccc(-c2nc3ccccc3n2Cc2ccc(C)cc2)cc1	Abeta yeast res inconclusive
Cc1ccc(-c2nnc(SCC(=O)NC(C)(C)C)nc2-c2ccc(C)cc2)cc1	FUS suppressor inconclusive (no result: aSyn yeast inh, Mito fusion yeast)
O=C1Nc2ccc(Br)cc2/C1=C/C1CC=CCC1 (configuration not stated)	TDP-43 yeast inh 20µM
COCCOc1ccc(C(F)(F)F)cc1NC(=O)c1ccccc1	TDP-43 yeast inh inconclusive
CN(Cc1ccccc1)C(=O)OCc1cn(Cc2cccc(Cl)c2)nn1	none (no result: aSyn yeast inh, TDP-43 yeast inh, ERG-DNA inh, Mito fusion yeast, Abeta yeast res)
CC(=O)c1cccc(NC(=O)CSc2nc3ccccc3nc2Cc2ccc(F)cc2)c1	none (no result: aSyn yeast inh, Mito fusion yeast)
Cn1c2ccccc2c(=O)c2ccc(F)cc21	aSyn yeast inh 14µM
O=Cc1ccc(OC(=O)c2cccnc2)cc1	none
CC(C)CCN1C(=O)N(c2ccccc2)C(=O)C1CC(=O)Nc1ccc(Cl)cc1 (configuration not stated)	none (no result: aSyn yeast inh, Mito fusion yeast)
CC1CCN(C(=S)SCc2nc(N)nc(Nc3ccccc3)n2)CC1	TDP-43 yeast inh inconclusive, FUS suppressor inconclusive, Abeta yeast res 22.4µM
CC1CCCC(C)N1CC(O)Cn1c2ccccc2c2ccccc21 (configuration not stated)	TDP-43 yeast inh 11µM
CC(=O)Nc1ccc(-c2csc(NC(=O)c3ccc(C)o3)n2)cc1	FUS suppressor 28.2µM
COC(=O)C1=C(C)NC(C)=C([N+](=O)[O-])C1c1ccccc1C(F)(F)F (configuration not stated)	Mito fusion yeast 13µM
COc1ccccc1-c1nnc2sc(COc3ccc(Cl)cc3)nn12	TDP-43 yeast inh 18µM, FUS suppressor inconclusive
O=C(NC(=S)NC1CCCc2ccccc21)c1ccco1 (configuration not stated)	TDP-43 yeast inh inconclusive, Abeta yeast res 11µM
Fc1ccc(COc2ccc(C(=S)N3CCCC3)cc2)cc1	TDP-43 yeast inh 13µM, Abeta yeast res inconclusive
CC(C)Cc1nc(N2CCN(C(=O)c3ccco3)CC2)c(C#N)c2c1CCCC2	TDP-43 yeast inh inconclusive, FUS suppressor inconclusive
O=C(CSc1ccc2c(c1)OCCO2)Nc1ncccc1O	none
Cc1ccc(CSc2nc3ccsc3c(=O)n2Cc2ccccn2)cc1	TDP-43 yeast inh 35µM, Mito fusion yeast inconclusive (no result: FUS suppressor)
O=C(Nc1nccs1)c1ccc(-c2ccc(F)c(Cl)c2)o1	TDP-43 yeast inh 13µM
O=Cc1ccc(-c2ccc([N+](=O)[O-])cc2Cl)o1	TDP-43 yeast inh 11µM
COc1ccc(C2=CC3=C(Br)C(=O)C(C)(OC(=O)c4ccc(Cl)nc4)C(=O)C3=CO2)cc1 (configuration not stated)	TDP-43 yeast inh 14µM
COc1nc(NC23CC4CC(CC(C4)C2)C3)nc(OC)n1	TDP-43 yeast inh 14.1µM
Cc1cc(C)c(C(CC(=O)c2cccs2)C(C#N)C#N)c(C)c1 (configuration not stated)	TDP-43 yeast inh 13µM
Cc1ccc(-c2nnn3c2nc(Cl)c2ccccc23)cc1	none
CCC(C)N(C(C)CC)S(=O)(=O)c1ccc2[nH]c(=O)oc2c1 (configuration not stated)	none (no result: aSyn yeast inh, TDP-43 yeast inh, ERG-DNA inh, Mito fusion yeast, Abeta yeast res)
COc1ccc(C(=O)Nc2cccc(-c3nnc(-c4ccco4)o3)c2)cc1	TDP-43 yeast inh 16µM
C=C(C)c1cccc(C(C)(C)NC(=O)Nc2ccc(C)cn2)c1	TDP-43 yeast inh 13µM, Mito fusion yeast inconclusive (no result: FUS suppressor, ERG-DNA inh)
COc1ccccc1-c1cc(-c2ccc(O)cc2)nc(N)c1C#N	TDP-43 yeast inh 31.6µM
CN(Cc1ccccc1)C(=O)c1ccc(CSc2nc3cccnc3n2Cc2ccccc2F)cc1	none (no result: aSyn yeast inh, Mito fusion yeast)
